Data: the supplement of paper PMC3334620
Whole data set: some 33,000 sequences, median “E-score (-0.5 to 0.5)” near -0.0014, cut for the highest 2% near 0.25. This is one part of a sample in which the highest values are shown more often than they occur.

target: T1, Cad1 (UniProt P24813); assay: PBM E-score (8-mer binding enrichment) (E-score (-0.5 to 0.5)); higher = stronger / more preferred TF binding; conditions: protein concentration: 100 nM; construct: GST-full length
T1 sequence: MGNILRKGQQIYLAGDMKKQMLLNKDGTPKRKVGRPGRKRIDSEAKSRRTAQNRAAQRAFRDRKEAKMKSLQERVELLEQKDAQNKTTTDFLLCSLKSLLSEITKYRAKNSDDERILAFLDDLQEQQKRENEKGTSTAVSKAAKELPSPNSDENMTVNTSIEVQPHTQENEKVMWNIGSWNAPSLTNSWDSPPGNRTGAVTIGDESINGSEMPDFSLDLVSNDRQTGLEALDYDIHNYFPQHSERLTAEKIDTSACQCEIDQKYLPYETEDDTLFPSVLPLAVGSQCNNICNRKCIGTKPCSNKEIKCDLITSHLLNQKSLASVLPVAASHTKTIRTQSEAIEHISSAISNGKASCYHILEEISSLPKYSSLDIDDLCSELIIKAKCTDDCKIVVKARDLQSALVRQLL
Outline: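 Detection of bound protein used fluorescent anti-GST, with scans normalised by masliner. The proteins were GST-tagged yeast transcription factors applied at about 100-200 nM to universal all-10-mer Agilent arrays made double-stranded by primer extension. Each ungapped eight-base word, pooled with its reverse complement, was scored with an E-score from the Universal PBM Analysis Suite.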

Sequence	PBM E-score
AGCAGATA	-0.0464
CTAATTAG	0.41
CTAATTAA	0.147
AGAAAAGA	-0.0414
GTATTAAA	0.0777
AGAACAAA	0.247
ACTAACAG	0.193
AAAGCCTC	-0.186
AGAGCCGG	-0.167
CTTGGGGA	0.0866
GCGCGCAC	0.218
CACGATGC	-0.0719
GTAAGGAC	-0.19
TGAACTAA	-0.063
CAACCGAA	0.168
ACGAAAGC	0.00748
AAGTGTTA	0.0352
CAGTTATA	-0.0494
CGCTCCAA	0.0125
TATACTGA	0.288
GGCTGGTA	-0.18
TATATACA	0.209
ATGAACTA	0.0699
CACCTAAA	0.0285
GACCGATC	-0.128

Sequence	PBM E-score
GAGAGAAA	0.14
AAACCGCC	-0.0149
CAACTGTC	0.0813
AATTCGGC	-0.0493
ACTTAGTC	-0.016
TAATCCCA	-0.0386
CTATATAC	0.27
TGACCGCA	0.0752
GGCTATTA	0.175
CCAGATGA	-0.131
AAAATTTT	0.234
CAAAAGAC	-0.00184
ATATAAGA	0.22
CGCGATGC	-0.0576
AATCGACC	-0.051
GGTTTCAC	0.00803
ATTCCGGG	0.122
AAACTTAT	0.256
TGCGGCCA	-0.03
GCATATCA	0.278
GGGCCTCA	-0.0631
AACTTGAA	0.109
CTCATGGC	-0.0384
ATGCCAAT	-0.0122
ACGATTGC	0.213

Sequence	PBM E-score
AATATCAA	0.138
TAAATTTA	0.154
CAAGCGCA	0.262
GTCTACGA	-0.0725
ATTCCCCG	-0.0432
CGCAGATC	0.098
GATTGTCA	0.117
AATTATAG	0.0146
CGATCGGA	0.0447
ATTAACAC	0.275
CAACTGTG	-0.031
CGGGCAGA	0.0491
CTTGGCTC	-0.149
CTGCTGAA	0.0549
GTTGTTAA	0.259
GATCAAGC	-0.0801
CACCGTGC	0.161
CTCAATTC	0.066
ATCTTTCC	0.0734
CATTGTAC	0.0995
TATCGCAA	0.22
TTTATAAA	0.261
GCAACGAA	0.275
CCCGGAAA	0.134
CTTTGTTA	0.222

Sequence	PBM E-score
GTTACATA	0.253
TAACGATA	0.261
AGTCCTTG	-0.0247
ATCCGGAC	0.131
AAACGGAC	-0.00593
AATCGGAG	0.0523
CGAACCGA	0.262
AGAAATTC	0.13
CGTAATCC	0.191
ATTACGAG	0.0536
GGCCAATA	0.0295
ATTGCTAG	0.014
TAGTAACA	0.255
GGTCGACC	0.263
AAAGATAG	0.00786
CTTCTCGA	0.0254
ACTAGAGA	-0.224
GACTTATA	0.214
CCGGGGAC	-0.235
TCACAGGA	-0.0436
AATAAATC	-0.0137
AATAATTA	0.336
ACACTTTA	0.0868
AGATCCCG	0.281
CTCAATGC	-0.134

Sequence	PBM E-score
CTATAATA	-0.101
TGCTGAAA	-0.0176
CAGTAAGA	0.194
CTAGGTGC	-0.221
GACTAATA	0.372
ATCACCAC	0.245
CTGCATTA	0.014
ACGGTGAC	-0.102
AATATCGA	0.242
GCGTAATA	0.142
AATAATTC	0.18
CGTAAGCA	0.232
GCTCAGAC	-0.0381
AACTAAAA	0.133
CAAATATA	-0.0118
ATACCTAA	0.227
ACGCATTG	-0.0523
ACTCGTAT	0.0214
CTTCAATC	-0.066
AGCGCTAA	0.212
GAGGTTCA	0.0769
CGAGTGTA	-0.0885
ACAGTCCC	-0.188
TCGACAAA	0.195
CCTGCTAA	-0.128

Sequence	PBM E-score
AGTCAGGC	0.294
CCCAGCAA	-0.0856
CATAATTA	0.279
ACGTGCGC	0.122
CTAATCAC	0.326
CTGGCTAC	-0.259
ACGCTTTA	0.0919
AATTGATC	-0.0161
AATGGACT	0.0697
CATCCGTC	-0.00289
ATTAGTGA	0.14
ATGTGCCC	-0.071
GGGTATAC	0.0548
AATTATTA	0.249
ACTTCGCG	0.216
AATTAAGA	0.104
GGCTTTAA	-0.12
GTGTCACA	0.252
ACAAAGTA	0.193
AATTATAC	0.172
GTGACTGA	0.157
AATAAGAT	0.039
CTTGAATA	0.118
AAAGTTCT	0.0926
ACGAAAAA	-0.045

Sequence	PBM E-score
AGGCAAAC	-0.106
CTTTAATA	0.218
ATTAAAAC	0.108
TAATAACA	0.15
TCATGTCA	0.139
CACGTTTC	-0.176
ATTTTGTC	0.121
GAACTATA	0.09
AGTACGCG	0.26
AAACTAAT	0.36
GGCGACCC	-0.332
TCAGAAAA	-0.145
GTTAGTAA	0.422
CTAACTAA	0.206
AATCGAAG	0.182
CGGACGAA	0.274
CCAATCGA	0.105
AGTTGGAT	-0.0953
GCTGACTA	0.335
CCCAGATA	-0.0901
CTTACAAA	0.372
AACGTAGA	0.0503
CAGGTTAC	-0.0155
CCACTGTC	-0.0971
GCTAAGCC	-0.109

Sequence	PBM E-score
ATCAATTG	0.186
AAATAATT	0.295
ATCAGAAG	-0.0366
ATATTAGA	0.197
AGCTCGCA	0.0143
CACGAGCC	-0.209
GCGGCTTA	0.227
AAGTCCTG	-0.138
ATAACGAA	0.258
CATGTAAG	0.129
ATTAATCA	0.436
ATACTACC	0.0181
CGACGTTC	-0.265
CGATACAA	0.0958
CACACTTC	0.0239
AACCAGAC	-0.0829
CGTATTAA	0.0596
CGCGCAGC	0.103
ACTTAATA	0.186
ACTAGAAT	0.0557
ATGTCACG	0.0134
CTCACTGA	-0.0364
CTTATAAG	-0.047
AGTACTTA	-0.0184
CACTTAAC	0.00927

Sequence	PBM E-score
AATTACAC	0.148
AATCCGCG	0.13
ACCACTAT	0.0199
GTGCGCTA	0.0718
AGTTTCCG	0.105
CTTCCTAA	0.0434
GATGACAC	0.0339
ATTATATA	0.306
CTGAGGGA	-0.0379
GATAGTAA	0.156
GGTAGTAC	-0.0112
GGATCGAA	0.045
GCTTACCA	0.255
AATGCCGT	0.107
ATATATAG	0.175
CTACATAA	-0.0789
CAGTTGGG	-0.0373
CATTTTAC	0.198
AACCTTGA	0.0727
CAGCTCGA	0.0283
ATCGTTCA	0.0567
GGTAGTCA	-0.206
ATGGACCC	-0.0809
CCTAATAC	0.013
ATATCGCG	0.267

Sequence	PBM E-score
TCATATCA	0.0259
GTGAGTAA	0.129
TACCCAGA	0.109
CTGACCAA	0.276
ACTAGTTG	-0.0546
GGGTCCGA	-0.21
AACGCCGG	-0.0998
ACTAATCG	0.356
GCTGACAA	0.412
AAGGGGCT	0.0431
AATTCCAT	0.0643
AAACTCAG	-0.00451
ACGCGCGG	0.136
CTTACAAG	0.0333
CATTAGTA	0.304
AAATCGGA	0.171
CTAGTAAA	0.0669
CATCCTGC	0.0554
TAGCGACA	0.0174
TGCGCGCA	0.301
ACGCGTCA	0.198
CTCGGGCA	0.0974
AATCAGCT	0.274
CCTAATAA	0.0868
CTTAGTCC	-0.0572

Sequence	PBM E-score
CTTTCATC	0.0102
CAAAGAGA	-0.113
CGATTACA	0.197
ATTTCGAC	-0.0837
ATGCCTTC	-0.162
CTTATTTC	0.304
ATGCGCGC	0.238
CTCTCTTC	-0.215
ATTATTAC	0.0832
AGGGTTGA	-0.0586
GTCAGCAA	0.295
ATGATTAC	0.192
CTGCTCAC	-0.0643
ACTACCGG	-0.231
TTATTAAA	0.307
AGGATTAT	-0.0734
AAAATTCA	0.284
ATTTAGTC	0.18
ATTGGTAA	0.257
AACGGATT	0.317
GTATCAAC	-0.0681
CGTTAGTC	0.042
CGGCGCGA	0.203
CCCGCCGC	-0.0389
CTTAACTC	0.0365

Sequence	PBM E-score
CTTTGTCA	0.278
TAACGAAA	0.26
ATTACGTA	0.392
CGCGAAAA	0.246
ACGAAAAG	0.0611
ATATTATG	0.268
AAAATGGG	-0.157
AAACGTAC	0.0592
AATATTTC	0.264
TATAAATA	0.25
GGCTCCAC	-0.182
TAATTATA	0.306
AACTTATT	0.142
AAAAGAAC	0.118
ATTTTCCG	0.304
AACGCGCA	0.189
GTCGCGAA	0.0594
CATAAGCC	0.0914
GTTTGTCA	0.317
AATATGTC	0.17
GATTTCAA	0.013
CATAACTC	-0.0187
GTGCATCA	0.128
ATATTCAA	0.144
ACTCTCGA	0.141

Sequence	PBM E-score
CAATTATG	0.105
CGGGTGAC	-0.0446
ATATTTAA	0.272
GATTACTA	0.392
AACGAACG	0.0769
GTACTTCA	0.251
ATTATCGC	0.282
CGATTGCC	0.0433
ACTTATAC	0.154
CAACGATA	0.174
GTTTGTTA	0.202
ACTAATAA	0.226
CACAGTAG	-0.0343
CTGCGCTA	0.0362
ATAAGAAA	0.209
CTTCGCGC	0.263
CGATCCCA	-0.0615
GACTGATC	-0.075
CACGGAAG	-0.00842
AAACATAC	-0.123
GCTTATTA	0.369
AGCGCGTA	0.284
ATTAGAGC	0.041
ATGAGTAG	0.0743
TATAATCA	0.31

Sequence	PBM E-score
CTTAGTCA	0.38
ACTGACAT	-0.0482
ATTGTACA	0.106
GTCGGTGA	-0.13
CAGTCCAG	-0.0544
AACGACCT	-0.0376
CGAGGCAG	0.0833
GCAGCGGA	-0.0753
CAACCAAA	0.0894
AGCGCTGG	0.191
ATACTTAC	0.0308
GATCGCGC	0.118
ATGTAATG	0.281
CCCTACAA	-0.14
TCACAAAA	0.253
CCCGCCGG	-0.00326
AGATACAG	0.0445
CATGCATA	0.156
TGTGACAA	0.0395
